In all, about 5,500 compounds went through this assay and about 2,000 (36%) were called active. Another 18% or so got no clear call; they are omitted. No stated cut-off is given here; in the data, active means normalized growth mostly below about 0.91 (no sharp cut-off); inconclusive means no clear call, values can overlap the other calls; inactive means mostly above about 0.92. Some of the results follow.
Experiment: chemical genetic growth profiling, strain panel (AID 1159580);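 further: tested at 20 µM; growth read once vehicle control cultures reached saturation at 30 °C; 1 = growth at the plate median or of vehicle wells; lower values mean less growth of the strain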
Settings: S. cerevisiae deletion strains, growth OD

Measured: normalized growth

COc1cc(NC(=S)Nc2ccccc2OC(F)(F)F)cc(C(F)(F)F)c1
active: locus YHR030C, strain SLT2, hits give low values 0.824
inactive: locus YAR019C, strain CDC15, hits give low values 0.969 | locus YBL105C, strain PKC1, hits give low values 0.977 | locus YBR135W, strain CKS1, hits give low values 0.977 | locus YBR136W, strain MEC1, hits give low values 0.975 | locus YBR160W, strain CDC28, hits give low values 0.972 | locus YDL017W, strain CDC7, hits give low values 0.982 | locus YDL028C, strain MPS1, hits give low values 0.962 | locus YDL101C, strain DUN1, hits give low values 0.99 | locus YDL108W, strain KIN28, hits give low values 0.965 | locus YDL132W, strain cdc53, hits give low values 0.974 | locus YDL214C, strain PRR2, hits give low values 0.937 | locus YDR052C, strain DBF4, hits give low values 0.991 | locus YDR054C, strain cdc34, hits give low values 0.975 | locus YDR226W, strain ADK1, hits give low values 0.977 | locus YDR477W, strain SNF1, hits give low values 0.945 | locus YER123W, strain YCK3, hits give low values 0.931 | locus YER133W, strain GLC7, hits give low values 0.948 | locus YFL009W, strain cdc4, hits give low values 0.967 | locus YFL029C, strain CAK1, hits give low values 0.962 | locus YFR003C, strain YPI1, hits give low values 0.987 | locus YFR019W, strain FAB1, hits give low values 0.983 | locus YFR028C, strain CDC14, hits give low values 0.969 | locus YGR040W, strain KSS1, hits give low values 0.951 | locus YGR052W, strain FMP48, hits give low values 0.994 | locus YGR092W, strain DBF2, hits give low values 0.962 | locus YHR079C, strain IRE1, hits give low values 0.985 | locus YHR082C, strain KSP1, hits give low values 0.972 | locus YHR205W, strain SCH9, hits give low values 0.922 | locus YIL147C, strain SLN1, hits give low values 0.961 | locus YJL095W, strain BCK1, hits give low values 0.956 | locus YJL128C, strain PBS2, hits give low values 0.929 | locus YJL157C, strain FAR1, hits give low values 0.962 | locus YJR016C, strain ILV3, hits give low values 0.989 | locus YJR066W, strain TOR1 (second series), hits give low values 1 | locus YJR066W, strain TOR1, hits give low values 0.926 | locus YKL048C, strain ELM1, hits give low values 0.971 | locus YKL067W, strain YNK1, hits give low values 0.926 | locus YKL101W, strain HSL1, hits give low values 0.937 | locus YKL193C, strain SDS22, hits give low values 0.977 | locus YKL203C, strain TOR2, hits give low values 1.03 | locus YLR113W, strain HOG1, hits give low values 0.886 | locus YLR133W, strain CKI1, hits give low values 0.96 | locus YLR403W, strain SFP1, hits give low values 0.968 | locus YML070W, strain DAK1, hits give low values 0.94 | locus YMR001C, strain CDC5, hits give low values 0.959 | locus YMR205C, strain PFK2 (second series), hits give low values 0.962 | locus YMR277W, strain FCP1, hits give low values 0.954 | locus YNL006W, strain LST8, hits give low values 0.978 | locus YNL020C, strain ARK1, hits give low values 0.965 | locus YNL161W, strain CBK1, hits give low values 0.977 | locus YNL183C, strain NPR1, hits give low values 1.01 | locus YNL207W, strain RIO2, hits give low values 0.985 | locus YNL222W, strain SSU72, hits give low values 0.965 | locus YNL307C, strain MCK1 (second series), hits give low values 0.956 | locus YOL078W, strain AVO1, hits give low values 0.97 | locus YOL136C, strain PFK27, hits give low values 0.935 | locus YOR061W, strain CKA2, hits give low values 0.962 | locus YOR119C, strain RIO1, hits give low values 0.964 | locus YOR231W, strain MKK1, hits give low values 0.945 | locus YOR329C, strain SCD5, hits give low values 0.99 | locus YPL031C, strain PHO85, hits give low values 0.957 | locus YPL153C, strain RAD53, hits give low values 0.952 | locus YPL204W, strain HRR25, hits give low values 0.957 | locus YPL209C, strain IPL1, hits give low values 0.976 | locus YPL256C, strain CLN2, hits give low values 0.927 | locus YPR025C, strain CCL1, hits give low values 0.984 | locus YPR106W, strain ISR1, hits give low values 0.974 | locus YPR111W, strain DBF20, hits give low values 0.953 | strain NNK1, hits give low values 0.974 | strain TSCII, hits give low values 0.97

Source: PubChem BioAssay AID1159580 (chemical genetic matrix, 2015)
